NTMT1 inhibitor: Primary qHTS for Inhibitors of N-terminal methyltransferase 1 (NTMT1): MTaseGlo Assay; N-terminal Xaa-Pro-Lys N-methyltransferase 1 (Homo sapiens), Q9BV86; NTMT1 MTase-Glo SAH luminescence, purified enzyme; Potency, µM (titrated, usually from 114 µM), inactives show at the top dose activity change, negative = inhibition, usual class: inhibitors; hit rate 2.5% among 59,000; AID 1645870, 2021;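 further: potency means the concentration at half of the fitted maximal effect; plate controls were DMSO vehicle for no effect and no enzyme for full effect; nearly all actives have a fitted effect of over 65% in size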
Target sequence (Q9BV86 whole entry, looked up): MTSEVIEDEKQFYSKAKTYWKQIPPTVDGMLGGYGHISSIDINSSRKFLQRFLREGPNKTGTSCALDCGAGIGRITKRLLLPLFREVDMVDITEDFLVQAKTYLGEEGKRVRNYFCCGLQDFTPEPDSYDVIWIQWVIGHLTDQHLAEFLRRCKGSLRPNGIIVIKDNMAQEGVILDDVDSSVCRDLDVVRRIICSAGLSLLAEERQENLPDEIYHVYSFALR
FH mod: Identification of activators of human fumarate hydratase by quantitative high-throughput screening | AID 1347055, 2019 | Fumarate hydratase, mitochondrial (Homo sapiens), P07954 | hit rate 0.22% among 54,000 | FH coupled MDH/diaphorase resazurin fluorescence, 15 min | Potency, µM (top dose mostly 79.9 µM), for inactives: at the highest dose activity change, negative = inhibition, most hits filed as inhibitors; further: potency means the concentration at half of the fitted maximal effect; on the % scale 0 is the no-effect control and ±100 the full control effect; the screen sought activators but most active calls are inhibition curves; nearly all actives have a fitted effect of over 45% in size
p53null 32C kill: qHTS Screen for Compounds that Selectively Target Cancer Cells with p53 Mutations: Cytotoxicity of p53 Null Cells at the Permissive Temperature | hit rate 0.62% among 55,000 | H1299-neo p53 null cells, ATP luminescence, 24 h, 32C | Potency, µM (titrated, usually from 46.1 µM), for the others: at the highest dose activity change, negative = cytotoxicity, hits mostly cytotoxic;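 further: potency means the concentration at half of the fitted maximal effect; 0% = DMSO only and -100% = full killing by 100 µM tamoxifen; nearly all actives have a fitted effect of over 55% in size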
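Cytotoxicity: H1299-neo (no p53), 32C, 24 h treatment. Concentrations up to 46 uM. Readout cellular ATP, luminescence. Normalization to DMSO basal and tamoxifen 100 uM maximal kill.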
OvCa metastasis: Primary qHTS assay for Inhibitors of ovarian cancer metastasis using an organotypic tumor microenvironment (TME) model; SKOV3ip1-GFP adhesion/invasion on 3D omental model, fluorescence; Potency, µM (series often up to 45.8 µM), for the others: top-dose activity change, negative = inhibition, actives largely listed as inhibitors; hit rate 0.1% among 46,000;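 further: potency means the concentration at half of the fitted maximal effect; plate controls were DMSO wells for no effect and tomatine positive control wells for full effect; nearly all actives have a fitted effect of over 65% in size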
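A 3D layer of primary human omental fibroblasts, mesothelial cells, fibronectin and collagen I, grown 48 hr, received SKOV3ip1-GFP cells in serum-free medium plus compounds at 0.36-46 umol/L. After 2 hr RT and 16 hr 37 C, fixed adherent GFP cells were counted; normalized to DMSO and tomatine.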
p53null 39C tox: qHTS Screen for Compounds that Selectively Target Cancer Cells with p53 Mutations: Cytotoxicity of p53 Null Cells at the Nonpermissive Temperature; H1299 p53-null (neo) cells, 39C, ATPlite viability, 24 h; hit rate 0.97% among 55,000; Potency, µM (highest dose often 46.1 µM), for inactives: at the top dose activity, negative = cell killing, actives largely listed as cytotoxic;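 further: potency means the concentration at half of the fitted maximal effect; 0% = DMSO only and -100% = full killing by 100 µM tamoxifen; nearly all actives have a fitted effect of over 50% in size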
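Following overnight plating at 37C (600 cells/well), H1299-neo or H1299-p53A138V cells are dosed up to 46 uM. Incubation lasts 24 hr at 39C before ATP detection.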
NNMT counter: Counterscreen qHTS for Inhibitors of N-terminal methyltransferase 1 (NTMT1): NNMT MTaseGlo assay | shares compounds with NTMT1 inhibitor | NNMT MTase-Glo luminescence, SAH detection | Potency, µM (doses to about 57.1 µM), without a hit: top-dose activity, negative = inhibition, most hits filed as inhibitors | hit rate 10% among 120 | AID 1645878, 2021
* = called active by the depositor; [ ] = another dose, or the depositor's remark. The sample as a whole holds a higher share of hits than the screen did. The call rests on the fitted dose curve; in most records, active means well fitted curve in the direction sought with a large enough effect; inconclusive means small, poorly fitted or top-dose-only effect, or another doubt; inactive means no such curve, though single readings can be large; an effect the other way counts as inactive or inconclusive.

For COC(=O)c1ccc(NC(=O)CCc2c(C)nc3c(c2C)c(=O)n(C)c(=O)n3C)cc1 the results were NTMT1 inhibitor 3.4%, FH mod 1.2%, p53null 32C kill 0.8%, OvCa metastasis inactive and p53null 39C tox 5.2%.
Screening O=S(=O)(Nc1nccs1)c1ccc(NCc2cccc(Br)c2O)cc1 returned NTMT1 inhibitor -7.1%.
`CC(C)=CCc1cc(O[C@@H]2O[C@H](CO[C@@H]3OC[C@](O)(CO)[C@H]3O)[C@@H](O)[C@H](O)[C@H]2O)ccc1O` gave NTMT1 inhibitor 5.8%[29.8 µM] and FH mod 8.0%[53.3 µM].
For COc1ccc(NC(=O)c2cnc(N3CCOCC3)c3ccccc23)cc1OC the results were NTMT1 inhibitor 0.9%, FH mod -19.1%, p53null 32C kill -9.2%, OvCa metastasis 2.3% and p53null 39C tox 14.2%.
For O=C1NC(=O)C(c2c[nH]c3ccccc23)=C1c1c[nH]c2ccccc12 the results were NTMT1 inhibitor 11.2µM* and FH mod -24.8%.
For COc1c/c(=C2\C=c3ccccc3=N2)[nH]/c1=C/c1[nH]c(C)cc1C the results were NNMT counter inconclusive.
CC[C@@]1(O)C(=O)OCc2c1cc1n(c2=O)Cc2c-1nc1ccccc1c2CCNC(C)C was read as NTMT1 inhibitor 13.3%[12.6 µM].
`N#Cc1ccc(Nc2nc(-c3ccc(O)cc3O)cs2)cc1C(F)(F)F` gave NTMT1 inhibitor inconclusive, FH mod inconclusive and NNMT counter -28.1%.
